Measured values taken from PubChem BioAssay (NCATS).
Where “and” joins values, the source holds several entries; their conditions need not be identical. Equal values may be shown once. Results filed as inconclusive are left out. Calls of active or inactive are those of the source. Unless noted, calls follow the shape of the dose curve; as a rule, active = well fitted curve in the direction sought with a large enough effect; inconclusive = small, poorly fitted or top-dose-only effect, or another doubt; inactive = no such curve, though single readings can be large; an effect the other way counts as inactive or inconclusive.

What was measured:
[1] = target: Cellular tumor antigen p53 (Homo sapiens) (UniProt P04637); assay: Primary qHTS for small molecule compounds that upregulate eGFP-tagged delta133p53alpha (in N-terminal) cells. (AID 2060322); settings: NCI-H358 eGFP-delta133p53alpha fluorescence, 24 h; activation: active compounds read high;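 also: series mostly up to about 56 µM; 0% = DMSO vehicle and 100% = reference activator; nearly all actives have a fitted effect of over 75% in size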
Chain of Cellular tumor antigen p53 (Homo sapiens) (P04637 whole entry, looked up): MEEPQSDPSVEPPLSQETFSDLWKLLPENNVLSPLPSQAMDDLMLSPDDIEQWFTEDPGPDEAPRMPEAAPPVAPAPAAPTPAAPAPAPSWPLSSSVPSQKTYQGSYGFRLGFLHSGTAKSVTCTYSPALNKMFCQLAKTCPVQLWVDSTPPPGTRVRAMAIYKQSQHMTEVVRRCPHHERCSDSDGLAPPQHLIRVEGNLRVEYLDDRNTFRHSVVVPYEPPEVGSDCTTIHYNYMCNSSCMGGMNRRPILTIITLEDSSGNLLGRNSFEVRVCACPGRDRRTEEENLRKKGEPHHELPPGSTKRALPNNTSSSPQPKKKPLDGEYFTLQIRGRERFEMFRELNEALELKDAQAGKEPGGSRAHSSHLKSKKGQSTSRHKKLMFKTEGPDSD
In short: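 NCI-H358 cells pre-induced 24 h with 10 ng/ml doxycycline to express N-terminal eGFP-delta133p53alpha, then dosed 24 h at 37C without doxycycline; fixed, Hoechst-stained, GFP intensity by laser scanning cytometry, normalized to DMSO (0%) and 57.5 uM 5-azacytidine (100%).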

[2] = target: Cellular tumor antigen p53 (Homo sapiens) (UniProt P04637); assay: Primary qHTS for small molecule compounds that upregulate eGFP-tagged delta133p53alpha (in C-terminal) cells. (AID 2060324);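 also: 0% = DMSO wells and 100% = 57.5 µM 5-azacytidine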
In short: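 NCI-H358 cells pre-induced 24 h with 100 ng/ml doxycycline to express delta133p53alpha-eGFP, then dosed in doxycycline-free medium for 24 h at 37C. Fixed, Hoechst-stained; GFP intensity by laser scanning cytometry, normalized to DMSO wells.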

[3] = target: Aldehyde dehydrogenase, mitochondrial (Homo sapiens) (UniProt P05091); assay: qHTS for Inhibitors of the Aldehyde Dehydrogenase Family (ALDH2) Validation screens (AID 2061302; active = well fitted inhibition curve with a large enough effect; title and protocol of this record describe different tests;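 also: plate controls were DMSO vehicle for no effect and maximal DPI positive control response for full effect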)
[4] = target: Retinaldehyde dehydrogenase 3 (Homo sapiens) (UniProt P47895); assay: qHTS for Inhibitors of the Aldehyde Dehydrogenase Family (ALDH1A3) Validation screen (AID 2061312); also: % is scaled to controls: 0 for no effect and ±100 for the full control effect; nearly all actives have a fitted effect of over 45% in size

O=C(O)CCC/C=C\C[C@@H]1[C@@H](/C=C/[C@H](O)C2Cc3ccccc3C2)[C@@H](F)C[C@@H]1O
inactive: activation [1] -5.22% | Potency [2] | Potency [3] | Potency [4]

NC(=O)C(=O)O
inactive: activation [1] -8.72% | Potency [2] | Potency [3] | Potency [4]

Nc1nc2ccc(Cl)cc2n2c(-c3ccccc3)nnc12
inactive: activation [1] -21.3% | Potency [2] | Potency [3] | Potency [4]

CNC(=O)[C@H]1O[C@@H](n2cnc3c(NCc4cccc(I)c4)ncnc32)[C@H](O)[C@@H]1O
inactive: activation [1] -36.7% | Potency [2] | Potency [3] | Potency [4]

C[C@H](Cc1ccccc1)Nc1ncnc2c1ncn2[C@@H]1O[C@H](CO)[C@@H](O)[C@H]1O
inactive: activation [1] -29.5% | Potency [2] | Potency [3] | Potency [4]

CN1CCN(C2Cc3ccccc3Sc3ccc(Cl)cc32)CC1 (stereo not given)
inactive: activation [1] -14.1% | Potency [2] | Potency [3] | Potency [4]

Cc1ccc(=O)n(-c2ccccc2)c1
inactive: activation [1] 1.01% | Potency [2] | Potency [3] | Potency [4]

CC(CCc1ccc(O)cc1)NCCc1ccc(O)c(O)c1 (stereo not given)
inactive: activation [1] 23.7% and -15.1% and -3.75% | Potency [2] | Potency [3] | Potency [4]

N#CC(C#N)=C(N)/C(C#N)=C/c1ccc(O)cc1
inactive: activation [1] -15.2% | Potency [2] | Potency [3] | Potency [4]

CO/N=C(\C(=O)N[C@@H]1C(=O)N2C(C(=O)O)=C(COC(C)=O)CS[C@H]12)c1csc(N)n1
inactive: activation [1] 2.44% | Potency [2] | Potency [3] | Potency [4]
